Measured values reported in article PMC11006913.
Changes are numbered by the printed parent chain.

Legend:
Test in all cases: PBM; 200 nM protein, PBS
Conditions in all cases: dsDNA, one strand shown
[1] = molecular target: T1, SIX6 (Homo sapiens, UniProt O95475 114-200, L167I)
T1 sequence: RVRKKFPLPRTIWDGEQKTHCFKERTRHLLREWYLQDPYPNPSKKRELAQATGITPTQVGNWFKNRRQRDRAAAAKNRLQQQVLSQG

[2] = molecular target: T2, SIX6 (Homo sapiens, UniProt O95475 114-200, L143V)
T2 sequence: T1 sequence with L30V, I54L

[3] = molecular target: T3, SIX6 (Homo sapiens, UniProt O95475 114-200, H141N)
T3 sequence: T1 sequence with H28N, I54L

[4] = molecular target: T4, SIX6 (Homo sapiens, UniProt O95475 114-200, T165P)
T4 sequence: T1 sequence with T52P, I54L

[5] = molecular target: T5, SIX6 (Homo sapiens, UniProt O95475 114-200, L167M)
T5 sequence: T1 sequence with I54M

[6] = molecular target: T6, SIX6 (Homo sapiens, UniProt O95475 114-200, L143M)
T6 sequence: T1 sequence with L30M, I54L

[7] = molecular target: T7, SIX6 (Homo sapiens, UniProt O95475 114-200, L143I)
T7 sequence: T1 sequence with L30I, I54L

[8] = molecular target: T8, SIX6 (Homo sapiens, UniProt O95475 114-200, T165G)
T8 sequence: T1 sequence with T52G, I54L

[9] = molecular target: T9, SIX6 (Homo sapiens, UniProt O95475 114-200, T139Q)
T9 sequence: T1 sequence with T26Q, I54L

[10] = molecular target: T10, SIX6 (Homo sapiens, UniProt O95475 114-200, T165A)
T10 sequence: T1 sequence with T52A, I54L

[11] = molecular target: T11, SIX6 (Homo sapiens, UniProt O95475 114-200, L167V)
T11 sequence: T1 sequence with I54V

[12] = molecular target: T12, SIX6 (Homo sapiens, UniProt O95475 114-200)
T12 sequence: T1 sequence with I54L

[13] = molecular target: T13, SIX6 (Homo sapiens, UniProt O95475 114-200, T165I)
T13 sequence: T1 sequence with T52I, I54L

Sequence | binding signal [1] | binding signal [2] | binding signal [3] | binding signal [4] | binding signal [5] | binding signal [6] | binding signal [7] | binding signal [8] | binding signal [9] | binding signal [10] | binding signal [11] | binding signal [12] | binding signal [13]
CCGCAGCG | 8.92 upbm affinity estimate (log intensity, higher = more binding, comparable within an allelic series) | 8.95 upbm affinity estimate (log intensity, higher = more binding, comparable within an allelic series) | 8.92 upbm affinity estimate (log intensity, higher = more binding, comparable within an allelic series) | 9.03 upbm affinity estimate (log intensity, higher = more binding, comparable within an allelic series) | 8.98 upbm affinity estimate (log intensity, higher = more binding, comparable within an allelic series) | 8.95 upbm affinity estimate (log intensity, higher = more binding, comparable within an allelic series) | 8.96 upbm affinity estimate (log intensity, higher = more binding, comparable within an allelic series) | 8.86 upbm affinity estimate (log intensity, higher = more binding, comparable within an allelic series) | 8.88 upbm affinity estimate (log intensity, higher = more binding, comparable within an allelic series) | 8.92 upbm affinity estimate (log intensity, higher = more binding, comparable within an allelic series) | 8.99 upbm affinity estimate (log intensity, higher = more binding, comparable within an allelic series) | 8.96 upbm affinity estimate (log intensity, higher = more binding, comparable within an allelic series) | 8.92 upbm affinity estimate (log intensity, higher = more binding, comparable within an allelic series)
GGATATCC | 11 upbm affinity estimate (log intensity, higher = more binding, comparable within an allelic series) | 10.2 upbm affinity estimate (log intensity, higher = more binding, comparable within an allelic series) | 10.9 upbm affinity estimate (log intensity, higher = more binding, comparable within an allelic series) | 9.51 upbm affinity estimate (log intensity, higher = more binding, comparable within an allelic series) | 10.6 upbm affinity estimate (log intensity, higher = more binding, comparable within an allelic series) | 10.9 upbm affinity estimate (log intensity, higher = more binding, comparable within an allelic series) | 10.2 upbm affinity estimate (log intensity, higher = more binding, comparable within an allelic series) | 11 upbm affinity estimate (log intensity, higher = more binding, comparable within an allelic series) | 11 upbm affinity estimate (log intensity, higher = more binding, comparable within an allelic series) | 10.8 upbm affinity estimate (log intensity, higher = more binding, comparable within an allelic series) | 10.9 upbm affinity estimate (log intensity, higher = more binding, comparable within an allelic series) | 11 upbm affinity estimate (log intensity, higher = more binding, comparable within an allelic series) | 10.9 upbm affinity estimate (log intensity, higher = more binding, comparable within an allelic series)
CGCGCCGC | 9.05 upbm affinity estimate (log intensity, higher = more binding, comparable within an allelic series) | 9.06 upbm affinity estimate (log intensity, higher = more binding, comparable within an allelic series) | 9.06 upbm affinity estimate (log intensity, higher = more binding, comparable within an allelic series) | 9.04 upbm affinity estimate (log intensity, higher = more binding, comparable within an allelic series) | 9.05 upbm affinity estimate (log intensity, higher = more binding, comparable within an allelic series) | 9.02 upbm affinity estimate (log intensity, higher = more binding, comparable within an allelic series) | 9.02 upbm affinity estimate (log intensity, higher = more binding, comparable within an allelic series) | 9.01 upbm affinity estimate (log intensity, higher = more binding, comparable within an allelic series) | 9.07 upbm affinity estimate (log intensity, higher = more binding, comparable within an allelic series) | 9.12 upbm affinity estimate (log intensity, higher = more binding, comparable within an allelic series) | 9.02 upbm affinity estimate (log intensity, higher = more binding, comparable within an allelic series) | 9.09 upbm affinity estimate (log intensity, higher = more binding, comparable within an allelic series) | 9.04 upbm affinity estimate (log intensity, higher = more binding, comparable within an allelic series)
ACCGCGCC | 8.84 upbm affinity estimate (log intensity, higher = more binding, comparable within an allelic series) | 8.82 upbm affinity estimate (log intensity, higher = more binding, comparable within an allelic series) | 8.81 upbm affinity estimate (log intensity, higher = more binding, comparable within an allelic series) | 8.88 upbm affinity estimate (log intensity, higher = more binding, comparable within an allelic series) | 8.85 upbm affinity estimate (log intensity, higher = more binding, comparable within an allelic series) | 8.81 upbm affinity estimate (log intensity, higher = more binding, comparable within an allelic series) | 8.86 upbm affinity estimate (log intensity, higher = more binding, comparable within an allelic series) | 8.91 upbm affinity estimate (log intensity, higher = more binding, comparable within an allelic series) | 8.95 upbm affinity estimate (log intensity, higher = more binding, comparable within an allelic series) | 8.82 upbm affinity estimate (log intensity, higher = more binding, comparable within an allelic series) | 8.78 upbm affinity estimate (log intensity, higher = more binding, comparable within an allelic series) | 8.78 upbm affinity estimate (log intensity, higher = more binding, comparable within an allelic series) | 8.84 upbm affinity estimate (log intensity, higher = more binding, comparable within an allelic series)
CTGTATCA | 11.2 upbm affinity estimate (log intensity, higher = more binding, comparable within an allelic series) | 10.3 upbm affinity estimate (log intensity, higher = more binding, comparable within an allelic series) | 11.2 upbm affinity estimate (log intensity, higher = more binding, comparable within an allelic series) | 9.69 upbm affinity estimate (log intensity, higher = more binding, comparable within an allelic series) | 10.6 upbm affinity estimate (log intensity, higher = more binding, comparable within an allelic series) | 10.9 upbm affinity estimate (log intensity, higher = more binding, comparable within an allelic series) | 10.3 upbm affinity estimate (log intensity, higher = more binding, comparable within an allelic series) | 11.1 upbm affinity estimate (log intensity, higher = more binding, comparable within an allelic series) | 11.1 upbm affinity estimate (log intensity, higher = more binding, comparable within an allelic series) | 11.1 upbm affinity estimate (log intensity, higher = more binding, comparable within an allelic series) | 10.9 upbm affinity estimate (log intensity, higher = more binding, comparable within an allelic series) | 10.9 upbm affinity estimate (log intensity, higher = more binding, comparable within an allelic series) | 10.9 upbm affinity estimate (log intensity, higher = more binding, comparable within an allelic series)
GATCCAGA | 10.5 upbm affinity estimate (log intensity, higher = more binding, comparable within an allelic series) | 10 upbm affinity estimate (log intensity, higher = more binding, comparable within an allelic series) | 10.4 upbm affinity estimate (log intensity, higher = more binding, comparable within an allelic series) | 9.57 upbm affinity estimate (log intensity, higher = more binding, comparable within an allelic series) | 10.1 upbm affinity estimate (log intensity, higher = more binding, comparable within an allelic series) | 10.3 upbm affinity estimate (log intensity, higher = more binding, comparable within an allelic series) | 10.1 upbm affinity estimate (log intensity, higher = more binding, comparable within an allelic series) | 10.4 upbm affinity estimate (log intensity, higher = more binding, comparable within an allelic series) | 10.6 upbm affinity estimate (log intensity, higher = more binding, comparable within an allelic series) | 10.4 upbm affinity estimate (log intensity, higher = more binding, comparable within an allelic series) | 10.3 upbm affinity estimate (log intensity, higher = more binding, comparable within an allelic series) | 10.5 upbm affinity estimate (log intensity, higher = more binding, comparable within an allelic series) | 10.3 upbm affinity estimate (log intensity, higher = more binding, comparable within an allelic series)
